Among the data in the supplement of paper PMC13380429 are morphology score and SARS-CoV-2 infection rate values, retold here.

The first assay has as its system Vero E6 infected with SARS-CoV-2. In words: morphology score (similarity to uninfected cells); higher = more like uninfected cells. The following applies: 24 h.
In turn, `COc1ccc(Cl)cc1C(=O)NCCc1ccc(C(=O)O)cc1` [meglitinide] (10 µM) returned a morphology score of 0.13. `C=CCN(C)CCCCCCOc1ccc(C(=O)c2ccc(Br)cc2)c(F)c1` (10 µM) gave a morphology score of 0.728. Still for that read-out and setting: the same measure for `CC(=O)N1CCN(C)CC1` [1-acetyl-4-methylpiperazine] (10 µM): -0.0421.

Molecule `O=C(OCCN1CCCCC1)c1c[nH]c2ccccc12` (10 µM) returned a morphology score of 0.0285.

Another assay has the same test system. Nature of the assay: SARS-CoV-2 infection rate relative to infected DMSO; higher = more infection, active = 60 or less. The following applies: 24 h.
As to `CN1CCN(c2cccc(Nc3nc4c(-c5ccc(S(C)(=O)=O)cc5)cccn4n3)c2)CC1` (0.833333 µM), the SARS-CoV-2 infection rate is 106% (inactive).

With `Fc1ccc(CN2CCC(Nc3ccc(C(F)(F)F)nn3)CC2)cc1F` (10 µM), the SARS-CoV-2 infection rate is 110% (inactive). As to `N[C@]1(C(=O)O)CC[C@@H](C(=O)O)C1` (10 µM), the SARS-CoV-2 infection rate is 82% (inactive). Consider `C#CC[C@H](c1nc2cc(Cl)ccc2c(=O)n1Nc1ccccc1)N(CCCN)C(=O)c1cccc(Cl)c1F` (0.833333 µM), for which the SARS-CoV-2 infection rate is 112% (inactive).

As for `N=C(NCCC[C@H](N)C(=O)O)N[N+](=O)[O-]` [NG-nitro-arginine] (10 µM), the SARS-CoV-2 infection rate was 108% (inactive). For `CCc1cc(C(N)=S)ccn1` [ethionamide] (10 µM), the SARS-CoV-2 infection rate was 102% (inactive). The same measure, in the same setting: the result for `N[C@@H](Cc1c[nH]c2ccccc12)C(=O)O` [tryptophan] (10 µM) reads 100% (inactive); that for `O=S(=O)(N[C@H](CO)C(C(F)(F)F)C(F)(F)F)c1ccc(Cl)s1` [begacestat] (10 µM), 98% (inactive); that for `CCC1(CC)C(=O)NC(=O)N(C)C1=O` [metharbital] (10 µM), 91.5% (inactive). Turning to `COc1cc2c(N3CCN(C(=O)Nc4ccc(OC(C)C)cc4)CC3)ncnc2cc1OCCCN1CCCCC1` [tandutinib] (10 µM), the SARS-CoV-2 infection rate is 95.5% (inactive). On the same count and under the same terms, the same measure for `CC(C)(O)C(=O)N1CCN(c2ccc(C(F)(F)F)c(C3=C(c4c[nH]c5ccccc45)C(=O)NC3=O)c2)CC1` (0.833333 µM): 108% (inactive); for `O=C(Nc1cc(Cl)cc(Cl)c1O)c1c(O)c(Cl)cc(Cl)c1Cl` [oxyclozanide] (10 µM): 113% (inactive); for `CC(=O)N1CCC[C@H]1C(=O)N[C@@H](Cc1cnc[nH]1)C(=O)N[C@@H](CO)C(=O)N[C@@H](CS)C(=O)N[C@@H](CC(N)=O)C(N)=O` (10 µM): 93% (inactive). In the case of `N=C(NCc1ccc(Cl)cc1)SCCCc1c[nH]cn1` [clobenpropit] (10 µM), the SARS-CoV-2 infection rate was 104% (inactive). In the case of `CN1C(=O)N(c2cc(Cl)cc(Cl)c2)C(=O)[C@@]1(C)Cc1ccc(Br)cc1` (10 µM), the SARS-CoV-2 infection rate was 96.5% (inactive). Turning to `O=C(NCC1(N2CCN(c3ccccc3)CC2)CCOCC1)c1cccnc1Sc1ccccc1` (10 µM), the SARS-CoV-2 infection rate is 112% (inactive).

In the case of `FC(F)(F)c1ccc(CNc2ccc(Cc3c[nH]c4ncccc34)cn2)cc1` (10 µM), the SARS-CoV-2 infection rate is 110% (inactive).

Take `NS(=O)(=O)c1cc2c(cc1Cl)N=C(CSCc1ccccc1)NS2(=O)=O` [benzthiazide] (10 µM): the SARS-CoV-2 infection rate was 116% (inactive). Regarding `CCCCc1ccc(C(N)=O)nc1` [bupicomide] (10 µM), the SARS-CoV-2 infection rate was 102% (inactive). Regarding `C1CCN2C[C@@H]3C[C@@H](CN4CCCC[C@@H]34)[C@H]2C1` [sparteine-sulfate] (10 µM), the SARS-CoV-2 infection rate is 112% (inactive). Take `COc1ccc2nc3cc(Cl)ccc3c(Nc3cc(CN4CCCC4)c(O)c(CN4CCCC4)c3)c2n1` [pyronaridine] (0.833333 µM): the SARS-CoV-2 infection rate was 100% (inactive). For `C=C1CC[C@H](O)C/C1=C/C=C1\CCC[C@]2(C)[C@@H]([C@H](C)CCCC(C)(C)O)CC[C@@H]12` [calcifediol] (10 µM), the SARS-CoV-2 infection rate is 115% (inactive).

On to `N#Cc1ccc2[nH]cc(CCCCN3CCN(c4ccc5oc(C(N)=O)cc5c4)CC3)c2c1` [vilazodone] (0.833333 µM), for which the SARS-CoV-2 infection rate was 102% (inactive).

Take `NCCCNCCCCNCCCN` [spermine] (10 µM): the SARS-CoV-2 infection rate is 107% (inactive). With `O=S1(=O)c2cccc3cccc(c23)N1CCCN1CCN(c2ccc(F)cc2)CC1` [fananserin] (10 µM), the SARS-CoV-2 infection rate was 108% (inactive). Consider `CC(C)n1nnc2cc(C(=O)O)ccc21` (10 µM), for which the SARS-CoV-2 infection rate was 102% (inactive). `O=c1c(O)c(-c2ccc(O)c(O)c2)oc2cc(O)ccc12` [fisetin] (10 µM): the SARS-CoV-2 infection rate was 111% (inactive).

As to `COC(=O)Nc1nc2cc(C(=O)c3ccccc3)ccc2[nH]1` [mebendazole] (0.833333 µM), the SARS-CoV-2 infection rate was 102% (inactive). In the case of `CCOc1cc(N2CCC(O)CC2)ccc1Nc1ncc2c(n1)N(C)c1ccccc1C(=O)N2C` (0.833333 µM), the SARS-CoV-2 infection rate was 114% (inactive).

Take `c1ccc2c(c1)CN1CCCC1=N2` [desoxypeganine] (10 µM): the SARS-CoV-2 infection rate is 94.5% (inactive). Same read-out and setting: the result for `Cc1c(NC(=O)N2CCOCC2)ccc2c1c1ccccc1n2C(C)C` (10 µM) reads 106% (inactive). As for `CCC(=O)NCC[C@@H]1CCc2ccc3c(c21)CCO3` [ramelteon] (10 µM), the SARS-CoV-2 infection rate is 114% (inactive). Still for that read-out and setting: the same measure for `CC(=O)Nc1ccccc1` [acetanilide] (10 µM): 102% (inactive); for `Cc1c(CC(C)(C)C(=O)O)n(Cc2ccc(Cl)cc2)c2ccc(F)cc12` (10 µM): 113% (inactive); for `CCN(CC)CCNC(=O)c1cc(Br)c(N)cc1OC` [bromopride] (10 µM): 116% (inactive).

Take `N=C(N)NCCC[C@@H](NC(=O)[C@@H]1CCCN1C(=O)[C@@H]1CSSCCC(=O)N[C@@H](Cc2ccc(O)cc2)C(=O)N[C@@H](Cc2ccccc2)C(=O)N[C@@H](CCC(N)=O)C(=O)N[C@@H](CC(N)=O)C(=O)N1)C(=O)NCC(N)=O` [desmopressin-acetate] (10 µM): the SARS-CoV-2 infection rate is 97.5% (inactive).

On to `COc1ccc(Cl)cc1C(=O)NCCc1ccc(C(=O)O)cc1` [meglitinide] (10 µM), for which the SARS-CoV-2 infection rate is 102% (inactive).

As to `C=CCN(C)CCCCCCOc1ccc(C(=O)c2ccc(Br)cc2)c(F)c1` (10 µM), the SARS-CoV-2 infection rate was 33.5% (active).

As for `CC(=O)N1CCN(C)CC1` [1-acetyl-4-methylpiperazine] (10 µM), the SARS-CoV-2 infection rate was 102% (inactive). Still for that read-out and setting: the result for `O=C(OCCN1CCCCC1)c1c[nH]c2ccccc12` (10 µM) reads 102% (inactive).
